Experimental data from the supplement of paper PMC9135407.
Structures can show the parent of a compound that is named as a salt. In all, about 5,800 compounds went through this assay and about 620 (11%) showed activity. This excerpt belongs to a sample that is enriched for actives. Unmarked numbers belong to inactive results.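 Rule for the calls: active = score above a cut-off or among the top three wells of a plate; in these data no inactive exceeds 0.85.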

Test system: primary human hepatic stellate cells (donor 1)
Test: scaled lipid accumulation score (0 = DMSO-like, 1 = nortriptyline-like); higher = stronger HSC inactivation (lipid re-accumulation), active = hit call of the paper
Conditions: 48 h
[1] = library stock concentration: 2 mM
[2] = library stock concentration: 3.33 mM
[3] = library stock concentration: 1 mM
[4] = library stock concentration: 10 mM
[5] = library stock concentration: 80 uM
[6] = library stock concentration: 400 uM

SMILES: C[C@@H](O)[C@@H]1NC(=O)[C@H](CCCCN)NC(=O)[C@@H](Cc2c[nH]c3ccccc23)NC(=O)[C@H](Cc2ccccc2)NC(=O)[C@@H](NC(=O)[C@H](N)Cc2ccccc2)CSSC[C@@H](C(=O)N[C@H](CO)[C@@H](C)O)NC1=O [Octreotide]
- scaled lipid accumulation score [1]: 0.006

SMILES: CC(=O)O/N=C1/C(c2c(O)[nH]c3cc(Br)ccc23)=Nc2ccccc21 [GSK-3 Inhibitor X]
- scaled lipid accumulation score [2]: ≤ 0

SMILES: O=C1C[C@@H]2[C@@H](CC[C@@H](O)CCc3ccccc3)[C@H](O)C[C@@H]2O1 [Latanoprost Lactone Diol]
- scaled lipid accumulation score [3]: 0.003

SMILES: O=C(CCCCCCCCCCCCC1CCCC1)Nc1ccc(S(=O)(=O)c2ccc(NC(=O)CCCCCCCCCCCCC3CCCC3)cc2)cc1 [Chaulmosulfone]
- scaled lipid accumulation score [4]: ≤ -0.027

SMILES: COc1cc2c(Oc3ccc4[nH]c(C)cc4c3F)ncnc2cc1OCCCN1CCCC1 [Cediranib (AZD2171)] [listing 1 of 2 here]
- scaled lipid accumulation score [4]: 0.678

SMILES: COc1cc2c(Oc3ccc4[nH]c(C)cc4c3F)ncnc2cc1OCCCN1CCCC1 [Cediranib (AZD2171)] [listing 2 of 2 here]
- scaled lipid accumulation score [2]: 1.1 (active)

SMILES: COc1cc2c(Oc3ccc4[nH]c(C)cc4c3F)ncnc2cc1OCCCN1CCCC1 [Cediranib] [listing 1 of 2 here]
- scaled lipid accumulation score [5]: 0.077
- scaled lipid accumulation score [6]: 0.464
- scaled lipid accumulation score [4]: 0.693

SMILES: Cc1cc2c(F)c(Oc3ncnn4cc(OC[C@@H](C)OC(=O)[C@H](C)N)c(C)c34)ccc2[nH]1
- scaled lipid accumulation score [2]: ≤ 0
- scaled lipid accumulation score [4]: ≤ 0

SMILES: Cc1cc2c(F)c(Oc3ncnn4cc(OC[C@@H](C)O)c(C)c34)ccc2[nH]1 [Brivanib]
- scaled lipid accumulation score [5]: ≤ -0.009
- scaled lipid accumulation score [6]: ≤ -0.009
- scaled lipid accumulation score [1]: ≤ -0.009
- scaled lipid accumulation score [4]: ≤ -0.009

SMILES: Cc1cc2c(F)c(Oc3ncnn4cc(OC[C@@H](C)O)c(C)c34)ccc2[nH]1
- scaled lipid accumulation score [2]: 0.023
- scaled lipid accumulation score [4]: ≤ 0

SMILES: COc1cc2c(Oc3ccc4[nH]c(C)cc4c3F)ncnc2cc1OCCCN1CCCC1 [Cediranib] [listing 2 of 2 here]
- scaled lipid accumulation score [1]: 1.06 (active)

SMILES: CCCCCCCC/C=C\CCCCCC(=O)O [cis-7-Hexadecenoic Acid]
- scaled lipid accumulation score [3]: ≤ 0

SMILES: COC(=O)C(C)(N)Cc1ccc(O)cc1 (racemic) [alpha-Methyl-DL-tyrosine methyl ester hydrochloride]
- scaled lipid accumulation score [4]: ≤ -0.019

SMILES: CN1CCC(CNc2ccc3ncc(-c4cccc(OC(F)(F)F)c4)n3n2)CC1 [listing 1 of 2 here]
- scaled lipid accumulation score [1]: 1.4 (active)

SMILES: CN1CCC(CNc2ccc3ncc(-c4cccc(OC(F)(F)F)c4)n3n2)CC1 [SGI-1776 free base]
- scaled lipid accumulation score [2]: 0.774
- scaled lipid accumulation score [4]: 0.181

SMILES: CN1CCC(CNc2ccc3ncc(-c4cccc(OC(F)(F)F)c4)n3n2)CC1 [listing 2 of 2 here]
- scaled lipid accumulation score [5]: 0.117
- scaled lipid accumulation score [6]: 0.23
- scaled lipid accumulation score [4]: 0.47

SMILES: CCCCC/C=C\C/C=C\C/C=C\C/C=C\CCCC(=O)NC[C@]1(C)CCC[C@]2(C)c3ccc(C(C)C)cc3CC[C@@H]12 [Arachidonic Acid Leelamide]
- scaled lipid accumulation score [3]: 0.002

SMILES: CCCCCCCCCCCCCCCC(=O)NC(CO)CO [Palmitoyl Serinol]
- scaled lipid accumulation score [3]: 0.026

SMILES: O=C(Nc1ccncc1)Nc1c(Cl)cc(Cl)cc1Cl [Rho Kinase Inhibitor II]
- scaled lipid accumulation score [2]: ≤ 0

SMILES: Cc1cc(C)c(Nc2ccnc(Nc3ccc(C#N)cc3)n2)c(C)c1 [Dapivirine (TMC120)] [listing 1 of 2 here]
- scaled lipid accumulation score [2]: 0.243

SMILES: Cc1cc(C)c(Nc2ccnc(Nc3ccc(C#N)cc3)n2)c(C)c1 [Dapivirine (TMC120)] [listing 2 of 2 here]
- scaled lipid accumulation score [4]: 1.08 (active)

SMILES: Cc1cc(/C=C/C#N)cc(C)c1Nc1ccnc(Nc2ccc(C#N)cc2)n1 [Rilpivirine]
- scaled lipid accumulation score [2]: ≤ -0.009
- scaled lipid accumulation score [4]: ≤ 0

SMILES: Cc1ccccc1-c1cccc(N2CCC(N3CCN(C)C(C)C3)CC2)c1 (centres undefined)
- scaled lipid accumulation score [4]: 1.05 (active)

SMILES: O=C(O)CCC/C=C\C[C@@H]1[C@@H](/C=C/[C@H](O)CCc2ccccc2)[C@H](O)C[C@@H]1O [15(R)-17-phenyl trinor Prostaglandin F2.alpha.]
- scaled lipid accumulation score [3]: ≤ 0

SMILES: CNC(=O)[C@@H](Cc1ccccc1)N(C)C(=O)[C@@H](Cc1ccc2ccccc2c1)N(C)C(=O)/C=C/CC(C)(C)N.CNC(=O)[C@@H](Cc1ccccc1)N(C)C(=O)[C@@H](Cc1ccc2ccccc2c1)N(C)C(=O)/C=C/CC(C)(C)N.O=C(O)/C=C/C(=O)O [Tabimorelin]
- scaled lipid accumulation score [4]: 1.3 (active)

SMILES: CN(Cc1ccccc1)C(=O)[C@H](Cc1ccc2ccccc2c1)NC(=O)[C@@H]1C[C@@H](O)CN1C(=O)c1cn(C)c2ccccc12
- scaled lipid accumulation score [4]: 0.019

SMILES: CN(Cc1ccccc1)C(=O)[C@H](Cc1ccc2ccccc2c1)NC(=O)[C@@H]1CCCN1C(=O)Nc1ccccc1[N+](=O)[O-]
- scaled lipid accumulation score [4]: 0.005

SMILES: CCCCCCCCCCCCC/C=C/[C@@H](O)[C@H](CO)NC(=O)CCCCCCCCCCCCCCC [C16 Ceramide]
- scaled lipid accumulation score [3]: ≤ -0.021

SMILES: C[n+]1cc2c3c(ccc2c2ccc4cc5c(cc4c21)OCO5)OCO3 [Sanguinarine chloride]
- scaled lipid accumulation score [4]: 0.196

SMILES: COc1ccc2cc3[n+](cc2c1OC)CCc1cc2c(cc1-3)OCO2 [Berberine chloride]
- scaled lipid accumulation score: ≤ 0
- scaled lipid accumulation score [4]: ≤ 0

SMILES: C[n+]1cc2c3c(ccc2c2ccc4cc5c(cc4c21)OCO5)OCO3 [Sanguinarine sulfate]
- scaled lipid accumulation score (library stock concentration: 4.7 mM): 0.693
- scaled lipid accumulation score [4]: 0.287

SMILES: COc1ccc2cc3[n+](cc2c1OC)CCc1cc2c(cc1-3)OCO2 [Berberine HCl]
- scaled lipid accumulation score [2]: ≤ 0
- scaled lipid accumulation score [4]: ≤ 0

SMILES: C[n+]1cc2c3c(ccc2c2ccc4cc5c(cc4c21)OCO5)OCO3 [Sanguinarine]
- scaled lipid accumulation score: 0.869 (active)

SMILES: CC#CCC(C)C(=O)/C=C/[C@@H]1[C@H]2C/C(=C/CCCC(=O)O)C[C@H]2C[C@H]1O (some centres undefined) [15-keto Iloprost]
- scaled lipid accumulation score [3]: ≤ 0

SMILES: CC(C)OC(=O)CCC/C=C\C[C@@H]1[C@@H](/C=C/C(=O)COc2cccc(C(F)(F)F)c2)[C@H](O)C[C@@H]1O [15-keto Fluprostenol isopropyl ester]
- scaled lipid accumulation score [3]: ≤ 0
